Rows were chosen to be rich in hits. Some 19% of all compounds tested hit in one or more screens of this group.
IL1B secr inh = inflammasome signaling inhibition, IL-1 beta readout | THP-1 LPS/ATP IL-1B secretion, AlphaLISA, 16 h; hits give low values | activity change, % at 57.5 µM | 360,000 tested, 4.7% active | AID 743279; in the data active = activity change below about -50%; inconclusive = mostly about -30% to -49%
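THP-1 cells pretreated 1 hr with compounds (up to 57.5 uM final), then stimulated with LPS (250 ng/mL final) plus ATP (1.25 mM final); secreted IL-1B measured by AlphaLISA after 16 hr, decreased signal indicating inhibition.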
DT40 TDP1 no CPT = qHTS for Inhibitors of human tyrosyl-DNA phosphodiesterase 1 (TDP1): qHTS in cells in absence of CPT; Potency, µM (doses to about 46.2 µM), without a hit: at the top dose activity change, negative = growth inhibition, actives largely listed as inhibitors; DT40 Tdp1-/- hTDP1 cells, no CPT, ATP luminescence, 48 h; 420,000 tested, 15% active; AID 686978, 2013; also: potency is read from the fitted curve at half-maximal effect; nearly all actives have a fitted effect of over 55% in size
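Readout: luminescence from CellTiter-Glo after 30 min in the dark at RT. Cells: DT40 Tdp1-/- with stable hTDP1, 400/well. Exposure: compounds alone, ≥48 hr, 37 °C.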
HT1080 IDH1KD tx = kills HT-1080 cells with IDH1 knockdown; Potency, µM (doses to about 46.1 µM), for the others: at the highest dose activity, negative = toxicity, actives largely listed as cytotoxic; AID 686971; 360,000 tested, 2% active; HT-1080 IDH1 knockdown viability, ATP luminescence, 48 h;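 also: potency is read from the fitted curve at half-maximal effect; 0% = DMSO wells and -100% = cell-free medium wells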
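Using the IDH1-knockdown HT-1080 line run in the same batch and compound series as the NT line, viability after 48 h at 37 °C was determined by CellTiter-Glo luminescence and expressed as % activity.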
DT40 TDP1 CPT = DT40-hTDP1 cell growth loss with CPT | chicken DT40 Tdp1-/-;hTDP1 cells + 20 nM CPT, ATP luminescence, 48 h | Potency, µM (series often up to 46.2 µM), for inactives: at the top dose activity change, negative = growth inhibition, hits mostly inhibitors | 420,000 tested, 12% active; also: potency is read from the fitted curve at half-maximal effect; nearly all actives have a fitted effect of over 55% in size
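Chicken DT40 Tdp1-/- cells complemented with human TDP1, 400 cells/well, exposed to compounds plus 20 nM camptothecin for at least 48 h at 37 C; viability read as ATP content by CellTiter-Glo luminescence.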
HT1080NT lethal = kills 2HG-producing HT-1080-NT fibrosarcoma cells; HT-1080-NT fibrosarcoma viability, CellTiter-Glo ATP luminescence, 48 h; Potency, µM (top dose mostly 46.1 µM), without a hit: top-dose activity, negative = less viability, most hits filed as cytotoxic; 360,000 tested, 1.6% active;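 also: NT is the 2HG producing partner of a matched IDH1 knockdown line; potency is read from the fitted curve at half-maximal effect; 0% = DMSO-treated cells and -100% = media-only wells without cells; nearly all actives have a fitted effect of over 55% in size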
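HT-1080-NT; 750 cells/well; 5% FBS RPMI; 48 h compound, 37 degrees C; CellTiter-Glo luminescence; curve fitting and curve-class assignment.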
* marks the source's active call; other numbers are inactive results; ? = inconclusive; . = not tested or not shown; [ ] = another dose, or the depositor's remark. Unless noted, calls follow the shape of the dose curve; as a rule, active = well fitted curve in the direction sought with a large enough effect; inconclusive = small, poorly fitted or top-dose-only effect, or another doubt; inactive = no such curve, though single readings can be large; an effect the other way counts as inactive or inconclusive. Unless noted, % is scaled to controls: 0 for no effect and ±100 for the full control effect.

SMILES	IL1B secr inh	DT40 TDP1 no CPT	HT1080 IDH1KD tx	DT40 TDP1 CPT	HT1080NT lethal
COc1ccc(OC)c(NC(=O)c2cc(-c3ccc(Cl)s3)nc3ccccc23)c1	.	14.6µM*	.	-27.5%	.
CN(C)c1ccc(C(CNC(=O)c2ccc(C(C)(C)C)cc2)N2CCCC2)cc1 (stereo unspecified)	.	7.31µM*	.	13µM*	.
O=C(C1=C[C@@H](C2CCCCC2)C[C@@H](OCc2ccc(CO)cc2)O1)N1CCN(Cc2ccc3c(c2)OCO3)CC1	-63.3*	16.4µM*	?	?	?
CCCCC(=O)N1CCc2cc(OC)c(OC)cc2C1COc1ccc(OC)cc1 (stereo unspecified)	.	20.6µM*	.	16.4µM*	.
CCCCn1nnnc1C1(C)CCC(=O)N1Cc1cccnc1 (stereo unspecified)	73.1	-3.4%	25.9%	7.3%	19.1%
CCN1CCCc2cc(CN(CCN3CCOCC3)C(=S)Nc3ccccc3C)ccc21	25.4	0.8%	0.6%	-17.5%	-3.5%
C[C@H]1CN([C@@H](C)CO)C(=O)CCCn2nncc2CO[C@H]1CN(C)C(=O)Nc1ccnc(N2CCOCC2)c1	20.5	-26.9%	10.1%	-28.4%	7.0%
O=C(CNc1cc(S(=O)(=O)N2CCOCC2)ccc1N1CCCC1)Nc1ccc(Cl)cc1F	?	13µM*	6.7%	?	1.0%
Cc1ccc(Cc2c(-c3ccc(F)cc3)nc3c(C)cc(Br)cn23)cc1	54.6	16.4µM*	?	20.6µM*	?
Oc1ccc(C(=S)N2CCCCC2)cc1Cl	16.9	-18.1%	-5.1%	-2.7%	-2.8%
O=Cc1cn(CC(=O)N2CCc3ccccc32)c2ccccc12	16.7	?	10.5%	-24.9%	23.5%
CCN=C1S/C(=C\c2ccc(OCC)c(OC)c2)C(=O)N1CC	-50.9*	20.6µM*	-16.9%	?	-2.8%
COCc1[nH]nc2c1C(c1ccc(F)cc1F)C(C#N)=C(N)O2 (stereo unspecified)	?	-21.8%	0.7%	4.8%	-1.6%
COc1ccc(OC)c(CNC(=O)CN2N=C(c3ccc(Cl)cc3)CCC2=O)c1	.	-21.5%	.	-15.3%	.
COc1ccc(C2CC(=O)Oc3cc4c(cc32)OCO4)cc1 (stereo unspecified)	17.0	-10.3%	14.7%	2.5%	9.5%
COc1ccccc1NC(=O)C1CCCN(c2ncnc3onc(-c4ccc(F)cc4)c23)C1 (stereo unspecified)	.	16.4µM*	.	?	.
Cc1ccc(C(=O)Nc2nc3c(s2)CCCC3)o1	-7.7	?	-19.9%	23.1µM*	-23.0%
CN1CCSc2ccc(C(=O)Nc3cccc(F)c3)cc21	-53.2*	?	-19.5%	?	-20.4%
CN(C)Cc1ccccc1-c1ccc2ncnc(N3CCOCC3)c2c1	.	20.6µM*	.	?	.
CC(Sc1nnc(-c2cccnc2)o1)C(=O)NC1CCCC1 (stereo unspecified)	-2.6	-4.4%	8.8%	-10.1%	1.8%
Fc1ccc(Sc2ccccc2CNC2=NCCN2)cc1	?	18.4µM*	?	11.6µM*	-17.2%
CCOC(=O)c1cnc2ccc(C(=O)OC)cc2c1NCCCN1CCOCC1	-59.9*	?	12.5%	?	-0.8%
CC(=O)N1c2ccc(S(=O)(=O)NCCC(=O)Nc3ncccc3C)cc2CC1C (stereo unspecified)	13.0	18.3%	2.7%	-16.8%	1.8%
CCOC(=O)c1cnc2c(ccc3ccccc32)c1Nc1ccc(OCC)cc1	.	-27.4%	.	?	.
Cc1ccccc1-c1nc(-c2ccc(NC(=O)c3cccs3)cc2)no1	?	?	?	23.1µM*	-10.9%
SMILES	IL1B secr inh	DT40 TDP1 no CPT	HT1080 IDH1KD tx	DT40 TDP1 CPT	HT1080NT lethal
CC(C)(C)OC(=O)NS(=O)(=O)NOCc1ccccc1	.	5.4%	.	?	.
O=C(CSc1ncnc2c1nnn2-c1ccc(F)cc1)NCc1ccco1	-3.7	14.6µM*	-3.0%	?	-6.1%
Cc1ccc(-c2nnc(N3CCOCC3)c3ccccc23)cc1S(N)(=O)=O	74.8	-1.5%	-5.6%	-12.8%	-9.1%
O=C(CNC(c1ccccc1)c1ccccc1)Nc1c(F)cccc1F	6.4	16.4µM*	-23.3%	?	-14.0%
COc1ccc(OCC(=O)Sc2ccc(C)cc2)cc1	-17.9	23.1µM*	-6.3%	?	-0.3%
CC1=C/C(=N\NC(=O)c2ccc(O)cc2)CC1	-0.3	1.6%	16.7%	13.0%	13.5%
O=C(NCC[C@@H]1CC[C@@H](NS(=O)(=O)c2ccccc2)[C@@H](CO)O1)c1cc(Cl)cc(Cl)c1	-29.0	?	-7.1%	?	-15.6%
Cc1ccc(/C=C2\CCOC2=O)cc1	?	-13.2%	16.8%	-5.1%	25.2%
COCCN(Cc1nc2ccccc2c(=O)[nH]1)C(=O)c1cccc(S(=O)(=O)N2CCCC2)c1	30.9	-4.3%	-4.1%	?	6.3%
Cc1cccc(NC(=O)c2cc(NC(=O)C3CCCCC3C(=O)O)ccc2N2CCCCC2)c1 (stereo unspecified)	-8.4	0.1%	-12.2%	-2.8%	7.6%[9.24 µM]
O=C(NC(=S)Nc1ccc(CN2CCOCC2)cc1)c1ccc2c(c1)OCCO2	?	14.6µM*	?	?	?
COc1ccc(S(=O)(=O)Nc2cc(Cl)ccc2OC)cc1	36.3	2.31µM*	?	2.31µM*	6.51µM*
Cc1ccc(NC(=O)Nc2ccnc(-c3cccnc3)n2)cc1	35.6	8.2µM*	-5.9%	8.2µM*	-4.0%
COc1ccc2c(c1)c(CCNNC(=O)C(C)(C)C)c(C)n2C(=O)c1ccc(Cl)cc1	?	16.4µM*	-7.2%	23.1µM*	6.6%
CCCNC(=O)CN1CCC(c2nc3ccccc3[nH]2)CC1	1.3	3.7%	10.0%	-27.1%	8.3%
COCCN(Cc1ccccc1)C(=O)c1cccc(S(=O)(=O)N2CCN(c3ccc(F)cc3)CC2)c1	-20.4	18.4µM*	-11.1%	?	-0.5%
O=C(Nc1ccncc1)c1ccc(Cl)c(S(=O)(=O)N2CCc3ccccc32)c1	?	7.31µM*	?	9.2µM*	?
CCC(C)NC(=O)c1nc2c(nnn2Cc2ccccc2Cl)c(=O)[nH]1 (stereo unspecified)	15.3	?	0.8%	-6.7%	-13.0%
O=C(COc1ccccc1Cl)Nc1nnc(S(=O)(=O)N2CCCC2)s1	-20.1	-13.5%	-1.2%	?	0.1%
Cc1cccc(NC(=O)CN2CCN(C(=O)c3ccc(OCc4cn5ccccc5n4)cc3)CC2)c1C	?	9.2µM*	-1.9%	18.4µM*	-8.4%[9.24 µM]

Assay outcomes: PubChem, National Center for Advancing Translational Sciences (NCATS)
